Screening data: PubChem BioAssay, several laboratories
Sampled rows, rich in hits. Any-hit rate of the full collection: about 1.5%.
JMJD2C inh – human JMJD2C demethylase inhibition. Q9H3R0. GST-JMJD2C(1-420) H3K9me3 demethylation, DELFIA europium. inhibition, % at 2.35 µM. 330,000 tested, 0.069% active;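 active = more than half of a compound's replicate wells show inhibition beyond 50%, single wells judged on their own value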;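 also: signal counts dimethyl H3K9 product captured on neutravidin plate; 0% = median of DMSO wells and 100% = 0.3 times that DMSO median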
NLRP3 yeast inh – inhibitors of NALP3 inflammasome in yeast. Yeast reconstituted NLRP3/ASC/caspase-1, beta-gal luminescence, 24 h. inhibition, % at 10 µM. 330,000 tested, 0.39% active;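 active = inhibition of 50% or more; inactive = inhibition below 50%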;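 also: plate controls were induced DMSO wells for no effect and uninduced yeast grown without galactose for full effect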
Efflux pump inh – inhibitors of Candida antifungal efflux pumps expressed in yeast; S. cerevisiae Candida pump triplex, Nile Red efflux; inhibition, % at 10 µM; 330,000 tested, 0.44% active;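 active = plate passing quality check with inhibition over a set limit, or well fluorescence over plate mean plus 4 SD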;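 also: Nile Red retained in pooled yeast measured as flow cytometry median fluorescence; 0% = buffer negative control and 100% = Enniatin B positive control; higher means more Nile Red kept so more efflux inhibition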
HDAC3 inhib – inhibitors of human histone deacetylase 3. O15379. inhibition, % at 8.3 µM. recombinant HDAC3, fluorogenic peptide/trypsin coupled, fluorescence. 320,000 tested, 0.15% active. AID 2718; in the data active = inhibition above about 26%, passing the limit was not always enough
Target sequence (O15379 whole entry, looked up): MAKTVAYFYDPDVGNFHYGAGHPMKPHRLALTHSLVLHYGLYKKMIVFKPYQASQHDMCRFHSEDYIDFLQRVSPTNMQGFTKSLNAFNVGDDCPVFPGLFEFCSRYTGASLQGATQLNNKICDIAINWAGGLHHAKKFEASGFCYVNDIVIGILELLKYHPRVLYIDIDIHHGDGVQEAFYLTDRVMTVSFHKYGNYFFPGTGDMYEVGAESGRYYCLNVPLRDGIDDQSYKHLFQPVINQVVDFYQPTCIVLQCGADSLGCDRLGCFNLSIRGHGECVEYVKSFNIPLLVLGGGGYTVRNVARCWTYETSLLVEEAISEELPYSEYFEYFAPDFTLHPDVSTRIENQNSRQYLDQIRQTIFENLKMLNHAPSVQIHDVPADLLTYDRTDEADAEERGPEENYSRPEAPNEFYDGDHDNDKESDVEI
NALP1 yeast inh – blocks the NALP1 inflammasome reconstituted in yeast; S. cerevisiae NALP1/ASC/caspase-1 growth, X-gal OD620, 72 h; inhibition, % at 10 µM; 280,000 tested, 0.61% active; in the data active = inhibition mostly above about 24%, no sharp cut-off; inactive = mostly below about 32%
PolyA inhibitor – blocks polyadenylation in yeast reporter cells. 300,000 tested, 0.02% active. activity score, % at 12 µM. S. cerevisiae SKY197-pL101 polyadenylation reporter, beta-gal luminescence; efflux-impaired pdr1/pdr3 knockout yeast; score 100 = 6 SD above DMSO;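 active = lowest replicate activity score at least 50, where 100 means six control SD above control mean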;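 also: yeast exposed to compound for 9 h at 30 °C; higher score means more reporter readthrough which indicates perturbed polyadenylation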
NALP3 confirm – NALP3 inhibition confirmation in yeast; shares compounds with NLRP3 yeast inh; yeast expressing human NALP3, luminescence; inhibition, % at 10 µM; 1,300 tested, 81% active; in the data active = inhibition above about 48%
Casp1 ASC ctr – active in yeast caspase-1-ASC counter-screen for NALP3 inhibitors; shares compounds with NLRP3 yeast inh; yeast expressing Caspase-1-ASC, luminescence counter screen; inhibition, % at 10 µM; 1,000 tested, 66% active; AID 488784
NALP3 yeast rt – retest-confirmed inhibitor of NALP3 in yeast | shares compounds with NLRP3 yeast inh | yeast expressing human NALP3, luminescence read-out | inhibition, % at 10 µM | 1,000 tested, 53% active
An asterisk follows results filed as active; i = inactive; · = no result given. Rule as the data show it, unless noted: active = inhibition above about 50%; inactive = the rest.

SMILES | JMJD2C inh | NLRP3 yeast inh | Efflux pump inh | HDAC3 inhib | NALP1 yeast inh | PolyA inhibitor | NALP3 confirm | Casp1 ASC ctr | NALP3 yeast rt
O=C(O)c1cc2c(s1)-c1ccccc1OC2 | 8 | 6 | 0 | · | 11 | -17 | · | · | ·
O=C(O)/C=C\c1cccc(-n2nnnc2SCc2ccccc2F)c1 | 4 | 20 | 0 | 4 | -2 | 0 | · | · | ·
O=C(CN1CCCCCCC1)Nc1cc(Cl)cc(Cl)c1 | -9 | 51* | 0 | 2 | 9 | -9 | 23 | · | ·
CC(C)CN(C(=O)CCCOc1ccc(Cl)cc1Cl)c1c(N)n(Cc2ccccc2)c(=O)[nH]c1=O | -4 | -8 | 0 | 6 | · | 25 | · | · | ·
CNCCCC1c2ccccc2C=Cc2ccccc21 | 3 | 31 | 0 | -2 | 25 | 14 | · | · | ·
CC1(NC(=O)Nc2cc([N+](=O)[O-])ccc2O)CCS(=O)(=O)C1 (centres undefined) | 8 | 23 | 0 | 0 | · | · | · | · | ·
Cc1ccc(S(=O)(=O)NC(C)C(=O)OCC(=O)N(C)c2ccccc2)cc1 (centres undefined) | · | -9 | 0 | -1 | · | · | · | · | ·
Cc1cccc(N2CN(S(=O)(=O)c3cccc([N+](=O)[O-])c3)c3nc4ccccc4nc32)c1 | -6 | 2 | 0 | 0 | · | · | · | · | ·
CNS(=O)(=O)c1cc(NC(=O)c2cnc(SC)n2-c2ccccc2)ccc1C | -7 | 0 | 0 | 6 | 19 | -4 | · | · | ·
N#C/C(=N\Nc1ccc(Cl)cc1)C(N)=S | -6 | 75* | 0 | 13 | · | -10 | 90* | · | ·
COc1cc2c(cc1OC)C(c1cccc(Cl)c1)CC(=O)N2 (centres undefined) | -21 | 16 | 0 | -4 | 4 | 6 | · | · | ·
c1ccc2c(-c3cncc4ccccc34)cncc2c1 | -18 | -21 | 0 | 0 | · | -27 | · | · | ·
COc1ccc(NC(=O)Nc2cccc3c2O[C@H](CN(C)S(C)(=O)=O)[C@@H](C)CN([C@H](C)CO)C3=O)cc1 | 5 | 10 | 0 | 0 | · | · | · | · | ·
CCOc1ccccc1NC(=O)Cc1coc2ccc(C)cc12 | 5 | 63* | 0 | -1 | 6 | -13 | 76* | 65* | 55*
CC(=O)Nc1ccccc1C(=O)C(=O)Nc1ccc(C)c(C)c1 | 87 | 6 | 0 | 5 | 26 | -4 | · | · | ·
CCCn1nnc(NC(=O)c2sc3ccccc3c2Cl)n1 | -2 | 51* | 0 | -17 | 27 | 5 | 54* | 45 | 48
Cc1ccc2oc(/N=C(\N)NC(=O)C3CC3)nc2c1 | -1 | 20 | 0 | 1 | 10 | -24 | · | · | ·
CN(C)c1ccc(-n2cccc2/C=C/[N+](=O)[O-])cc1 | 0 | 61* | 0 | 0 | -3 | 1 | 65* | · | ·
O=C(COc1ncnc2ccccc12)c1ccc2c(c1)OCCO2 | -10 | 53* | 0 | 9 | -19 | -8 | 69* | 44 | 45
CC(C)N1CCN(C(=O)c2ccc(OC3CCN(CCc4ccccc4)CC3)cc2)CC1 | · | 5 | 0 | 0 | 8 | 19 | · | · | ·
COC(=O)c1cc(C(=O)c2cccc(Cl)c2Cl)cn1C | -4 | 61* | 0 | 4 | 4 | -20 | 73* | 63* | 46
CC(C)=CCc1c(O)cc2oc3c(CC=C(C)C)c(O)c(O)c(CC=C(C)C)c3c(=O)c2c1O | i | 56* | 0 | -5 | -7 | -10 | 74* | 51* | 47
Cc1c(C(=O)Nc2cccc(F)c2)cnn1-c1ccccc1 | -20 | 55* | 0 | 2 | 9 | 19 | 72* | 71* | 64*
Cc1cccc(C(=O)NCC(c2cccs2)N2CCOCC2)c1 (centres undefined) | -12 | 9 | 0 | · | · | 14 | · | · | ·
Cc1ccc(NN2C(=O)C=C(c3ccc(Cl)cc3)C2=O)cc1 | 3 | 95* | 0 | -9 | 7 | -123 | 47 | · | ·
SMILES | JMJD2C inh | NLRP3 yeast inh | Efflux pump inh | HDAC3 inhib | NALP1 yeast inh | PolyA inhibitor | NALP3 confirm | Casp1 ASC ctr | NALP3 yeast rt
COc1cc2ccccc2cc1C(=O)N1CCN(c2ccccn2)CC1 | 1 | 52* | 0 | -4 | 30 | -9 | 87* | 62* | 76*
O=C1/C(=C/c2ccccn2)SC(=S)N1c1ccc(O)cc1 | -19 | 70* | 0 | -14 | · | 5 | 75* | 56* | 49
CC(C)n1c(-c2ccco2)csc1=Nc1cccnc1 | -18 | 53* | 0 | 11 | 9 | -13 | 11 | · | ·
COc1ccc(C)cc1-n1nnnc1SCC1CCCCO1 (centres undefined) | 7 | 53* | 0 | 2 | -1 | -13 | 34 | · | ·
CCCn1c(/C=N/Nc2nc3ccccc3[nH]2)nc2ccccc21 | · | · | · | · | 32 | · | · | · | ·
CC1(CCc2ccccc2)NC(=O)N(CC(=O)Nc2ccc(OC(F)F)cc2)C1=O (centres undefined) | 4 | 6 | 0 | -5 | · | · | · | · | ·
O=C(Nc1cc2ccccc2oc1=O)c1ccccc1 | -10 | 60* | 0 | -4 | 11 | -14 | 73* | 51* | 53*
Cc1cc(C(F)(F)F)c(C#N)c(SCC(=O)Nc2nc3ccccc3s2)n1 | 1 | 21 | 0 | 5 | -2 | 17 | · | · | ·
COc1ccc(C(=O)c2ccccc2)c(OCC(=O)NC2CC2)c1 | 17 | 52* | 0 | 3 | 28 | -5 | 70* | · | ·
CCOC(=O)c1ccc2c(c1)NCc1cccc(OC)c1O2 | -3 | 54* | 0 | 1 | 19 | 20 | 63* | 46 | 42
CCCCn1c(-c2csc3c2CCCC3)n[nH]c1=S | -1 | 54* | 0 | 1 | 6 | 0 | 66* | 65* | 55*
COc1ccc(CCNC(=O)c2ccc(OCC(=O)N3CCOCC3)c(OC)c2)cc1OC | -6 | 6 | 0 | 3 | 30* | -11 | · | · | ·
CCCCNC(=O)Oc1c(Br)cc2sc(=O)oc2c1Br | -1 | 72* | 0 | 4 | · | · | 62* | · | ·
CCCc1[nH]n(-c2ccc([N+](=O)[O-])cc2)c(=O)c1C=NCCc1c[nH]c2ccccc12 | -4 | 2 | 0 | 4 | · | 8 | · | · | ·
C[C@]12CCC(=O)C[C@@H]1CC[C@@H]1[C@@H]2CC[C@]2(C)[C@@H](C(=O)COC(=O)CCC(=O)O)CC[C@@H]12 | -4 | 54* | 0 | -1 | 29 | 15 | 77* | 51* | 47
COC(=O)c1ccc(S(=O)(=O)NCc2ccco2)n1C | -2 | 20 | 0 | · | -2 | -8 | · | · | ·
COc1cc(CNCCc2ccc(S(N)(=O)=O)cc2)ccc1OCC(=O)N1CCCCC1 | 1 | 11 | 0 | 0 | 12 | 19 | · | · | ·
Cc1ccc2cc(C)c3nnc(SCC(=O)Nc4nc5c(s4)CCCC5)n3c2c1C | 3 | 0 | 0 | 0 | -5 | 14 | · | · | ·
Cc1ccc(C(=O)N2CCN(C(=O)c3ccco3)CC2)cc1NC(=O)c1ccco1 | -15 | 1 | 0 | 2 | 1 | 8 | · | · | ·
Cc1ccc(C(=O)N2CCN(c3ccccn3)CC2)cc1[N+](=O)[O-] | 1 | 5 | 0 | 7 | 1 | 5 | · | · | ·
Brc1ccc(-n2cnc(-c3ccccc3)c2)cc1 | -4 | 52* | 0 | 8 | 7 | -8 | 77* | 36 | 51*
